Active and inactive are the calls of the source. Rule for the calls: active = hit-call score of the fitted dose curve at least 0.9, where 1 is the maximum; inactive = score below 0.9.
Experiments:
[1] = read-out: Macrophage colony-stimulating factor (MCSF), CSF1 (gene 1435); assay: BSK_hDFCGF_MCSF: BioMAP Diversity Plus: hDFCGF Assay for Macrophage colony-stimulating factor (MCSF) Biomarker Activity (AID 2283060); conditions: primary human foreskin fibroblasts; actives raise or lower the signal
In short: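 Human foreskin primary fibroblasts were treated with test chemical for 24 h, and M-CSF was then measured by ELISA. Data were fitted bidirectionally against DMSO as the negative control and activity baseline.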

[2] = BSK_hDFCGF_SRB: Viability Assessment in the BioMAP Diversity Plus: hDFCGF Assay (AID 2283061); conditions: primary human foreskin fibroblasts;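 note: cells exposed to compound for 24 h before the read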
In short: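 Human foreskin primary fibroblasts were treated with compound and assessed 24 h after dosing. Total protein was measured by sulforhodamine B staining (0.1% SRB after 10% TCA fixation, 560 nm read) as a cytotoxicity marker, with bidirectional fitting against DMSO baseline.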

[3] = read-out: TIMP metallopeptidase inhibitor 1 (TIMP1), TIMP1 (gene 7076); assay: BSK_hDFCGF_TIMP1: BioMAP Diversity Plus: hDFCGF Assay for TIMP metallopeptidase inhibitor 1 (TIMP1) Biomarker Activity (AID 2283062); conditions: primary human foreskin fibroblasts; actives raise or lower the signal
In short: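 Primary human foreskin fibroblasts in the hDFCGF system were dosed with compound for 24 h, then TIMP-1 was measured by ELISA. Activity was fitted bidirectionally relative to DMSO control; parallel SRB staining assessed cytotoxicity.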

[4] = read-out: Monokine induced gamma interferon (MIG), CXCL9 (gene 4283); assay: BSK_hDFCGF_MIG: BioMAP Diversity Plus: hDFCGF Assay for Monokine induced gamma interferon (MIG) Biomarker Activity (AID 2283063); conditions: primary human foreskin fibroblasts; actives raise or lower the signal
In short: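 ELISA read-out of MIG from primary human dermal fibroblasts 24 h post-dosing. Gain or loss of signal fitted bidirectionally, DMSO as baseline.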

[5] = read-out: Matrix Metallopeptidase 1 (MMP1), MMP1 (gene 4312); assay: BSK_hDFCGF_MMP1: BioMAP Diversity Plus: hDFCGF Assay for Matrix Metallopeptidase 1 (MMP1) Biomarker Activity (AID 2283064); conditions: primary human foreskin fibroblasts; actives raise or lower the signal
In short: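 Primary human foreskin fibroblasts in the hDFCGF system were dosed with test chemical, and MMP1 was measured by ELISA 24 h later. Values come from bidirectional curve fitting against the DMSO baseline.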

[6] = read-out: Vascular cell adhesion molecule 1 (VCAM1), VCAM1 (gene 7412); assay: BSK_hDFCGF_VCAM1: BioMAP Diversity Plus: hDFCGF Assay for Vascular cell adhesion molecule 1 (VCAM1) Biomarker Activity (AID 2283065); conditions: primary human foreskin fibroblasts; actives raise or lower the signal;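 for AC50: VCAM-1 protein level quantified by ELISA after 24 h chemical exposure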
In short: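 Primary human foreskin fibroblasts (hDFCGF system) were dosed with chemical and VCAM-1 was measured by ELISA 24 h later. Bidirectional curve fitting used DMSO as negative control and activity baseline.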

[7] = read-out: Plasminogen activator inhibitor-1 (PAI1), SERPINE1 (gene 5054); assay: BSK_hDFCGF_PAI1: BioMAP Diversity Plus: hDFCGF Assay for Plasminogen activator inhibitor-1 (PAI1) Biomarker Activity (AID 2283066); conditions: primary human foreskin fibroblasts; actives raise or lower the signal
In short: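 Human foreskin fibroblast primary cells, 24 h chemical exposure; PAI-1 measured by ELISA. Bidirectional fitting relative to DMSO; parallel cultures stained with SRB for total protein to flag overt cytotoxicity.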

[8] = read-out: Intercellular Adhesion Molecule 1 (ICAM1), ICAM1 (gene 3383); assay: BSK_KF3CT_ICAM1: BioMAP Diversity Plus: KF3CT Assay for Intercellular Adhesion Molecule 1 (ICAM1) Biomarker Activity (AID 2283067); conditions: primary human keratinocytes with fibroblasts; actives raise or lower the signal
In short: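 Human keratinocyte plus foreskin fibroblast primary co-culture was exposed to chemical for 24 h. ICAM-1 was then quantified by ELISA, and the data were fit bidirectionally against DMSO as the negative control and baseline.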

[9] = read-out: Interferon-gamma inducible Protein 10 (IP10), CXCL10 (gene 3627); assay: BSK_KF3CT_IP10: BioMAP Diversity Plus: KF3CT Assay for Interferon-gamma inducible Protein 10 (IP10) Biomarker Activity (AID 2283068); conditions: primary human keratinocytes with fibroblasts; actives raise or lower the signal
In short: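 KF3CT co-culture (keratinocytes + foreskin fibroblasts), 24 h compound, IP-10 by ELISA; bidirectional fit vs DMSO baseline.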

[10] = BSK_KF3CT_SRB: Viability Assessment in the BioMAP Diversity Plus: KF3CT Assay (AID 2283069); conditions: primary human keratinocytes with fibroblasts
In short: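 Human primary keratinocyte plus foreskin fibroblast co-culture exposed to chemicals for 24 h. Total protein measured by 0.1% sulforhodamine B staining after 10% TCA fixation, read at 560 nm; bidirectional fitting versus DMSO baseline.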

[11] = read-out: C-C motif chemokine 2 (Homo sapiens) (UniProt P13500); assay: BSK_KF3CT_MCP1: BioMAP Diversity Plus: KF3CT Assay for Monocyte Chemoattractant Protein 1 (MCP1/CCL2) Biomarker Activity (AID 2283073); conditions: primary human keratinocytes with fibroblasts; actives raise or lower the signal
In short: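 Human keratinocyte plus foreskin fibroblast primary co-culture exposed to chemical for 24 h. MCP-1 levels measured by ELISA. Bidirectional curve fitting relative to DMSO negative control as baseline.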

[12] = read-out: Matrix Metallopeptidase 9 (MMP9), MMP9 (gene 4318); assay: BSK_KF3CT_MMP9: BioMAP Diversity Plus: KF3CT Assay for Matrix Metallopeptidase 9 (MMP9) Biomarker Activity (AID 2283074); conditions: primary human keratinocytes with fibroblasts; actives raise or lower the signal;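 for AC50: MMP9 protein level quantified by ELISA in the co-culture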
In short: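 Keratinocyte plus foreskin fibroblast human primary skin co-culture was dosed with chemical and MMP-9 was quantified by ELISA 24 h later. Bidirectional curve fitting used DMSO as negative control and activity baseline.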

[13] = read-out: urokinase plasminogen activator (uPA), PLAU (gene 5328); assay: BSK_KF3CT_uPA: BioMAP Diversity Plus: KF3CT Assay for urokinase plasminogen activator (uPA) Biomarker Activity (AID 2283075); conditions: primary human keratinocytes with fibroblasts; actives raise or lower the signal
In short: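 Human keratinocyte plus foreskin fibroblast primary co-culture exposed to chemical for 24 h. uPA levels were quantified by ELISA, and activity was fitted bidirectionally against a DMSO negative-control baseline.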

[14] = read-out: CD40, CD40 (gene 958); assay: BSK_LPS_CD40: BioMAP Diversity Plus: LPS Assay for CD40 Biomarker Activity (AID 2283076); conditions: primary human HUVEC with PBMC; actives raise or lower the signal
In short: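 Primary human umbilical vein endothelial cells co-cultured with peripheral blood mononuclear cells, LPS-stimulated, were dosed with chemical and read 24 h later. CD40 levels were measured by ELISA and fitted bidirectionally against DMSO as negative control and baseline.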

[15] = read-out: E-selectin (Homo sapiens) (UniProt P16581); assay: BSK_LPS_Eselectin: BioMAP Diversity Plus: LPS Assay for Eselectin Biomarker Activity (AID 2283077); conditions: primary human HUVEC with PBMC; actives raise or lower the signal
In short: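 Human umbilical vein endothelial cells co-cultured with peripheral blood mononuclear cells under LPS stimulation; E-selectin measured by ELISA 24 h after chemical dosing. Activity fitted bidirectionally against DMSO as negative control and baseline.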

[16] = read-out: Interleukin-8 (IL8), CXCL8 (gene 3576); assay: BSK_LPS_IL8: BioMAP Diversity Plus: LPS Assay for Interleukin-8 (IL8) Biomarker Activity (AID 2283078); conditions: primary human HUVEC with PBMC; actives raise or lower the signal
In short: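 Human umbilical vein endothelial cells co-cultured with PBMC were stimulated with LPS; IL-8 levels were measured by ELISA 24 h after chemical dosing. Activity was fitted bidirectionally against DMSO as negative control and baseline.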

[17] = BSK_LPS_SRB: Viability Assessment in the BioMAP Diversity Plus: LPS Assay (AID 2283079); conditions: primary human HUVEC with PBMC;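 note: total protein by sulforhodamine B absorbance as a cytotoxicity measure; measured one day after compound addition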
In short: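 Human umbilical vein endothelial cells co-cultured with PBMC (LPS system) were dosed for 24 h. Total protein was stained with 0.1% sulforhodamine B after 10% TCA fixation, read at 560 nm, and fitted bidirectionally against DMSO baseline.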

[18] = read-out: Interleukin-1 alpha (IL1a), IL1A (gene 3552); assay: BSK_KF3CT_IL1a: BioMAP Diversity Plus: KF3CT Assay for Interleukin-1 alpha (IL1a) Biomarker Activity (AID 2283070); conditions: primary human keratinocytes with fibroblasts; actives raise or lower the signal
In short: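 Human keratinocyte plus foreskin fibroblast primary co-culture, sampled 24 h after chemical dosing. IL-1a measured by ELISA; responses fitted bidirectionally against DMSO baseline (negative control), so gain or loss of signal both count.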

[19] = read-out: Transforming growth factor beta 1 (TGFb1), TGFB1 (gene 7040); assay: BSK_KF3CT_TGFb1: BioMAP Diversity Plus: KF3CT Assay for Transforming growth factor beta 1 (TGFb1) Biomarker Activity (AID 2283072); conditions: primary human keratinocytes with fibroblasts; actives raise or lower the signal
In short: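 Human keratinocyte/foreskin fibroblast co-culture; TGF-b1 measured by ELISA 24 h after dosing, fitted bidirectionally versus DMSO. Cytotoxicity checked in parallel cultures by total protein (SRB staining, 560 nm).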

Measured: AC50

Chain of E-selectin (Homo sapiens) (P16581 whole entry, looked up): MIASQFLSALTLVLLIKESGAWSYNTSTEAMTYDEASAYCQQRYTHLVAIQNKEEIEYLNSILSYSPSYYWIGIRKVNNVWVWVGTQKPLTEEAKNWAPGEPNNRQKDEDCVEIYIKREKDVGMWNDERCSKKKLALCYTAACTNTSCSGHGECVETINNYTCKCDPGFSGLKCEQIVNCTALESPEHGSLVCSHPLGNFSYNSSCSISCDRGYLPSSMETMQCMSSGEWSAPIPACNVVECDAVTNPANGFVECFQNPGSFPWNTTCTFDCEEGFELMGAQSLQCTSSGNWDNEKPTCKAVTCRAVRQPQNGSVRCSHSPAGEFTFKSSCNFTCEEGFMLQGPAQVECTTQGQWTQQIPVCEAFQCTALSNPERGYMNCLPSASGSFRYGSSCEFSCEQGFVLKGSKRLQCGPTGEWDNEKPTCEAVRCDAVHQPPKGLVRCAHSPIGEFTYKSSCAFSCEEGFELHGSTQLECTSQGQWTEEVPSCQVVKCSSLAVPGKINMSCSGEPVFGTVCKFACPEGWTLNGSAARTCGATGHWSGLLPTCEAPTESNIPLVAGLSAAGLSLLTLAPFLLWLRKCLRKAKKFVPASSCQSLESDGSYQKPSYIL

CO[Si](C)(CCC(F)(F)C(F)(F)C(F)(F)C(F)(F)C(F)(F)C(F)(F)F)OC
not listed: [18] | [19]
inactive: all other assays above

OCC(O)CC(F)(F)C(F)(F)C(F)(F)C(F)(F)C(F)(F)C(F)(F)C(F)(F)C(F)(F)F (stereo unspecified)
not listed: [18] | [19]
inactive: all other assays above

O=C(O)CCC(F)(F)C(F)(F)C(F)(F)F
not listed: [18] | [19]
inactive: all other assays above

C[C@]12CC[C@H]3C(=CCc4cc(O)ccc43)[C@@H]1CCC2=O
inactive: all assays above

CCN(CC)c1ccc(N=Nc2ccccc2)cc1
active: [6] 20 µM | [12] 9.24 µM | [14] 28.6 µM | [16] 20 µM | [17] 29.6 µM
not listed: [5]
inactive: all other assays above

CC(C)(C)c1cc(CCC(=O)NCCCCCCNC(=O)CCc2cc(C(C)(C)C)c(O)c(C(C)(C)C)c2)cc(C(C)(C)C)c1O
not listed: [18]
inactive: all other assays above

— PubChem BioAssay (EPA / NIEHS)
